Assay [1] can be described thus: Viability qHTS for spleen associated tyrosine kinase inhibitor (SYKi) naive MV4-11 cells (AID 1963823). Also: nearly all actives have a fitted effect of over 40% in size. A digest of the protocol:
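qHTS, SYK inhibitor-naive MV4-11; 500 cells/well; 72 hr compound exposure, 37 C; CellTiter-Glo added, 10 min RT; luminescence read.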
(In qHTS, concentration-response curves come from the screen itself.)

Assay [2] can be described thus: Viability qHTS for spleen associated tyrosine kinase inhibitor (SYKi) drug resistant MV4-11 cells (AID 1963824). Also: nearly all actives have a fitted effect of over 35% in size. A digest of the protocol:
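SYK inhibitor-resistant MV4-11 AML cells, 500 per well, added to predispensed compounds and incubated 72 hr at 37 C, 5% CO2. Viability measured by CellTiter-Glo luminescence after 10 min at room temperature.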

Several values for one entry are separate records, joined by “and”; a condition that tells them apart may be missing. Identical values can stand only once. Inconclusive results are not listed. Unmarked numbers belong to inactive results. Activity calls are given as the source filed them. Calls follow the shape of the dose curve; as a rule, active = well fitted cell-killing curve with a large enough effect; inconclusive = small, poorly fitted or top-dose-only effect, or effect the other way; inactive = no such curve, though single readings can be large or run the other way.
Potency is read from the fitted curve at half-maximal effect.

With `CCC(C)C(=O)OC1CC(O)C23C4OCC5(C(O)CC2C1(C)C(O)O4)C3C(=O)CC1(C)C(c2ccoc2)CC2OC215` (stereo unspecified), the Potency in assay [1] was 0.893 µM (active); in assay [2], 0.563 µM (active).
For `O=C1NCCSc2c1sc1ccc(O)cc21`, in that order: 2.59 µM (active) and 2.91 µM (active).
As to `Nc1nonc1-c1nc2cnccc2n1C1CC1`, the Potency in assay [1] was 2.06 µM (active); in assay [2], 2.31 µM (active).
For `CC1(C)C2CC[C@]3(C)C(C(=O)C=C4[C@H]5C[C@@](C)(C(=O)O)CC[C@]5(C)CC[C@]43C)[C@@]2(C)CC[C@@H]1O` (stereo partly specified), in that order: “inactive” and “inactive”.
On the same counts, the results for `Cc1ccc(NS(=O)(=O)c2ccc3c(c2)CCC(=O)N3)cc1C` are 11.6 µM (active) and 9.2 µM (active).
As for `CCCCN1CCCC[C@H]1C(=O)Nc1c(C)cccc1C`, the Potency entry in assay [1] and in assay [2] was “inactive” throughout.
Regarding `NC[C@@H]1O[C@@H](O[C@@H]2[C@@H](O[C@@H]3O[C@H](CO)[C@@H](O)[C@H]3O)[C@H](O)[C@@H](N)C[C@H]2N)[C@@H](N)[C@H](O)[C@H]1O`, the viability (% of control) in assay [1] was 88.1% [at 9.25 µM]. Also, the viability, % of control in assay [2] was 93.2% [at 9.25 µM].
Turning to `CC1=C2C(=O)C=C(CO)[C@@H]2[C@H]2OC(=O)[C@H](C)[C@@H]2[C@@H](O)C1`, the Potency result in assay [1] and in assay [2] was “inactive” each time.
For the compound `COc1cc(C(O)C2COC(c3ccc(OC4OC(CO)C(O)C(O)C4O)c(OC)c3)C2CO)ccc1O` (stereo unspecified), in assay [1], the Potency was 4.47 µM (active). For the same compound, the Potency result in assay [2] was “inactive”.
On the same counts, the results for `C=C1[C@H]2CC[C@H](C(=O)O)[C@@]23CC[C@H](C3)C1(C)C` are “inactive” and “inactive”.
On the same counts, the results for `COC(=O)c1ccccc1O[C@@H]1O[C@H](CO)[C@@H](O)[C@H](O)[C@H]1O[C@@H]1O[C@@H](C)[C@H](O)[C@@H](O)[C@H]1O` are “inactive” and “inactive”.
Consider `C=C(C(=O)OC)C1C(O)CC2(C)C(=O)CCC(O)(CO)C2C1O` (stereo unspecified), for which the Potency result in assay [1] and in assay [2] was “inactive” throughout.
With `NC1CCCN(c2c(/C=C3\SC(=O)NC3=O)cccc2-c2ccccc2)C1` (stereo unspecified), the Potency in assay [1] was 2.06 µM (active) and 3.72 µM (active); in assay [2], 8.2 µM (active) and 13.2 µM (active).
Take `C=C(C(=O)O)C1CC2=C(C)C(=O)CC2C(C)CC1O` (stereo unspecified): the Potency in assay [1] was 4.61 µM (active); in assay [2], 3.66 µM (active).
Turning to `CN1CCN(CCCN2c3ccccc3Sc3ccc(S(=O)(=O)N(C)C)cc32)CC1`, the Potency in assay [1] is 11.9 µM (active); in assay [2], 10.6 µM (active).
`N#C/C(=C1/Nc2ccccc2S1)c1ccnc(OCc2ccc(CN3CCOCC3)cc2)n1`: the Potency in assay [1] is 10.5 µM (active); in assay [2] it was 8.33 µM (active).
Turning to `O=C(NCCN1CCOCC1)c1cc2c(Oc3ccc(NC(=O)C4(C(=O)Nc5ccc(F)cc5)CC4)cc3)ccnc2[nH]1`, the values for the Potency in assay [1] and in assay [2] were 0.0259 µM (active) and 0.0411 µM (active), respectively.
On the same counts, the results for `C[C@]12C[C@@H](O)[C@@H]3C[C@@]1(O[C@@H]1O[C@H](CO)[C@@H](O)[C@H](O)[C@H]1O)[C@]3(COC(=O)c1ccccc1)C(=O)O2` are “inactive” and “inactive”.
On the same counts, the results for `C=C(C)C(=O)O[C@H]1C[C@@](C)(OC(C)=O)[C@@]2(O)CC[C@@](C)(O)[C@H](OC(C)=O)[C@@]23OC(=O)C(COC)=C13` are 8.93 µM (active) and 11.2 µM (active).
On to `CC1(C)CC2C3=CCC4C5(C)CCC(OC6OC(C(=O)O)C(O)C(O)C6OC6OC(CO)C(O)C(O)C6OC6OC(CO)C(O)C(O)C6O)C(C)(CO)C5CCC4(C)C3(C)CCC2(C)C(OC2OCC(O)C(OC3OC(CO)C(O)C(O)C3O)C2O)C1O` (stereo unspecified), for which the viability (% of control) in assay [1] is 96.2% [at 9.25 µM]. Moreover, in assay [2], the viability, % of control is 112% [at 9.25 µM].
As for `COc1c(O[C@@H]2O[C@H](CO)[C@@H](O)[C@H](O)[C@H]2O)c(CCC(=O)O)cc2ccoc12`, the Potency entry in assay [1] and in assay [2] was “inactive” in each case.
`CC(C)n1cc(-c2ccc(Oc3ccccc3)cc2)c2c(N)ncnc21`: the Potency is 0.092 µM (active) in assay [1] and 0.206 µM (active) in assay [2].
On the same counts, the results for `COc1ccc2c(c1)CN(C(=O)CCN1CCC(Cc3ccccc3)CC1)CCS2` are 8.93 µM (active) and 8.93 µM (active).
On the same counts, the results for `CO[C@H]1[C@@H](O)[C@H](O[C@H]2CC[C@@]3(C)C(CCC4C3CC[C@]35COC6(COC(=O)C6)C3CCC45O)C2)O[C@@H](C)[C@@H]1OC1OC(CO)C(OC2OC(CO)C(O)C(O)C2O)C(O)C1O` (stereo partly specified) are 1.23 µM (active) and 1.1 µM (active).
On the same counts, the results for `COc1c2ccoc2nc2c(OC)c(O[C@@H]3O[C@@H](C)[C@H](O)[C@@H](O[C@@H]4O[C@H](CO)[C@@H](O)[C@H](O)[C@H]4O)[C@H]3OC(C)=O)ccc12` are “inactive” and “inactive”.
As for `O=C(OC[C@H]1O[C@H](O[C@]2(CO)O[C@H](CO)[C@@H](O)[C@@H]2O)[C@H](O)[C@@H](O)[C@@H]1O)c1ccc(O)cc1`, the Potency entry in assay [1] and in assay [2] was “inactive” throughout.
Regarding `C/C1=C\[C@H]2OC(=O)[C@@H](C)[C@@H]2CC/C(C(=O)O)=C/CC1`, the Potency entry in assay [1] and in assay [2] was “inactive” in each case.
Turning to `CC(C)CNC(=O)/C=C/CCCCc1ccc2c(c1)OCO2`, the Potency entry in assay [1] and in assay [2] was “inactive” each time.

(Values after PubChem BioAssay (NCATS).)
